# Results filed as inconclusive are left out. Entries that show only a call come without a potency. Calls of active or inactive are those of the source. Unless noted, calls follow the shape of the dose curve; as a rule, active = well fitted curve in the direction sought with a large enough effect in the repeat runs; inconclusive = weak or mixed curves; inactive = no such curve, though single readings can be large; an effect the other way counts as inactive or inconclusive. Non-standard residues stand in square brackets, D forms with d. Residues, ends and D or L forms follow the SMILES beside them. pGlu = O=C1CC[C@@H](C(=O)O)N1; Thz = O=C(O)[C@@H]1CSCN1
# Experiments:
# [1] = qHTS assay to identify small molecule antagonists of the glucocorticoid receptor (GR) signaling pathway - cell viability counter screen (AID 720693); also: nearly all actives have a fitted effect of over 55% in size
# [2] = qHTS assay for identifying genotoxic compounds that show differential cytotoxicity against isogenic chicken DT40 cell lines with known DNA damage response pathways - wild type cell line (AID 743012); also: nearly all actives have a fitted effect of over 60% in size; also: potency is read from the fitted curve at half-maximal effect
# How it was run: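 Parental DNA repair-proficient DT40 cells, 300 per well, were pre-incubated ~0.5 h at 37 C/5% CO2, pin-dosed with compounds in DMSO, then incubated 40 h. Viability was read as CellTiter-Glo luminescence after 30 min at room temperature.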
# [3] = qHTS assay for identifying genotoxic compounds that show differential cytotoxicity against isogenic chicken DT40 cell lines with known DNA damage response pathways - Rev3 mutant cell line (AID 743014); also: nearly all actives have a fitted effect of over 55% in size; also: potency is read from the fitted curve at half-maximal effect
# [4] = qHTS assay for identifying genotoxic compounds that show differential cytotoxicity against isogenic chicken DT40 cell lines with known DNA damage response pathways - Rad54/Ku70 mutant cell line (AID 743015); also: nearly all actives have a fitted effect of over 60% in size; also: potency is read from the fitted curve at half-maximal effect
# [5] = qHTS assay to identify small molecule antagonists of the androgen receptor (AR) signaling pathway - cell viability counter screen (AID 743033; also: nearly all actives have a fitted effect of over 45% in size)
# [6] = target: Androgen receptor (Homo sapiens) (UniProt P10275); experiment: qHTS assay to identify small molecule antagonists of the androgen receptor (AR) signaling pathway (AID 743035; active = well fitted inhibition curve with a large enough effect in the signal ratio in the repeat runs, not every such curve was filed as active; the % refers to the signal ratio; also: potency is read from the fitted curve at half-maximal effect)
# How it was run: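 HEK293 cells stably carrying a UAS-driven beta-lactamase reporter (AR-UAS-bla GripTite) were plated for 4 h at 37C, then given compound and the agonist R1881 and incubated 16 h. Reporter activity was read by LiveBLAzer B/G FRET fluorescence after 2 h at room temperature.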
# [7] = target: Androgen receptor (Homo sapiens) (UniProt P10275); experiment: qHTS assay to identify small molecule agonists of the androgen receptor (AR) signaling pathway (AID 743036; active = well fitted activation curve with a large enough effect in the signal ratio in the repeat runs, with a control signal flat, not every such curve was filed as active; the % refers to the signal ratio)
# How it was run: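 Fluorescence from a beta-lactamase FRET substrate served as read-out in AR-UAS-bla GripTite HEK293 cells. Cells were treated with DMSO-dissolved compounds for 16 h at 37C, then with LiveBLAzer B/G substrate for 2 h at room temperature.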
# [8] = target: Androgen receptor (Homo sapiens) (UniProt P10275); experiment: qHTS assay to identify small molecule agonists of the androgen receptor (AR) signaling pathway using the MDA cell line (AID 743040; also: nearly all actives have a fitted effect of over 20% in size; also: potency is read from the fitted curve at half-maximal effect)
# How it was run: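 Cells plated, 5 h at 37C/0% CO2; compound or DMSO pinned; 16 h at 37C; ONE-Glo added; luminescence measured after 30 min at room temperature. Reporter line: MDA-kb2 with MMTV-luciferase responsive to AR and GR.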
# [9] = qHTS assay to identify small molecule antagonists of the androgen receptor (AR) signaling pathway using the MDA cell line - cell viability counter screen (AID 743041; also: nearly all actives have a fitted effect of over 45% in size)
# How it was run: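 Cells were plated at 3,000 per well and left 5 h. Compounds in DMSO were then pinned in, followed by R1881. After 16 h at 37C, CellTiter-Fluor fluorescence gave viability.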
# [10] = target: Androgen receptor (Homo sapiens) (UniProt P10275); experiment: qHTS assay to identify small molecule antagonists of the androgen receptor (AR) signaling pathway using the MDA cell line (AID 743042; also: nearly all actives have a fitted effect of over 55% in size)
# How it was run: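 Antagonist mode: compounds plus R1881 agonist added to MDA-kb2 AR-luc cells, incubated 16 h at 37C. Luciferase reporter luminescence quantified, with multiplexed CellTiter-Fluor readout for cell viability.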
# [11] = qHTS assay to identify small molecule antagonists of the thyroid receptor (TR) signaling pathway (AID 743065); also: nearly all actives have a fitted effect of over 55% in size; also: potency is read from the fitted curve at half-maximal effect
# How it was run: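 Antagonism measured as loss of luciferase signal in GH3 cells stably carrying a TRE-luciferase reporter, co-treated with compound and T3 (1 nM final) for 23.5 h at 37 C. Viability was read in the same well by CellTiter-Fluor.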
# [12] = test system: thyroid hormone receptor (rat, GH3 cells); experiment: qHTS assay to identify small molecule agonists of the thyroid receptor (TR) signaling pathway (AID 743066; calls by dose curve)
# [13] = qHTS assay to identify small molecule antagonists of the estrogen receptor alpha (ER-alpha) signaling pathway - cell viability counter screen (AID 743074; calls by dose curve;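 also: HEK293 cells carrying ER-alpha-UAS-bla reporter stimulated with 17beta-estradiol; nearly all actives have a fitted effect of over 45% in size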)
# [14] = qHTS assay to identify small molecule antagonists of the estrogen receptor alpha (ER-alpha) signaling pathway using the BG1 cell line - cell viability counter screen (AID 743081);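 also: compound given together with 17beta-estradiol as the ER stimulus; nearly all actives have a fitted effect of over 45% in size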
# Aromatase (Homo sapiens) = Aromatase (Homo sapiens) (UniProt P11511); experiment: qHTS assay to identify aromatase inhibitors (AID 743083); also: nearly all actives have a fitted effect of over 55% in size
# [15] = qHTS assay to identify small molecule antagonists of the thyroid receptor (TR) signaling pathway - cell viability counter screen (AID 743064); also: nearly all actives have a fitted effect of over 50% in size; also: potency is read from the fitted curve at half-maximal effect
# How it was run: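 Fluorescence from CellTiter-Fluor, added after 23.5 h exposure at 37 °C, reported viability of GH3.TRE-Luc cells co-treated with compound and 1 nM T3. Measured in the same wells as the luciferase TR readout.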
# [16] = target: Estrogen receptor (Homo sapiens) (UniProt P03372); experiment: qHTS assay to identify small molecule agonists of the estrogen receptor alpha (ER-alpha) signaling pathway (AID 743075; calls by dose curve)
# [17] = target: Estrogen receptor (Homo sapiens) (UniProt P03372); experiment: qHTS assay to identify small molecule agonists of the estrogen receptor alpha (ER-alpha) signaling pathway using the BG1 cell line (AID 743079); settings: BG1Luc4E2 cells, ERE-luciferase agonist, 22 h; activation: at 70.3 µM (top of the series); also: nearly all actives have a fitted effect of over 20% in size; also: potency is read from the fitted curve at half-maximal effect
# [18] = target: Estrogen receptor (Homo sapiens) (UniProt P03372); experiment: qHTS assay to identify small molecule antagonists of the estrogen receptor alpha (ER-alpha) signaling pathway (AID 743069; active = well fitted curve in the direction sought with a large enough effect in the signal ratio in the repeat runs, not every such curve was filed as active; the % refers to the signal ratio)
# How it was run: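 ER-alpha-UAS-bla GripTite HEK293 line; 2% charcoal-stripped FBS overnight; plated, 4 hr 37C/5% CO2; cpd in DMSO + 17beta-estradiol, 18 hr 37C; LiveBLAzer B/G FRET substrate 2 hr RT; fluorescence intensity.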
# [19] = qHTS assay to identify small molecule antagonists of the estrogen receptor alpha (ER-alpha) signaling pathway using the BG1 cell line (AID 743080; calls by dose curve;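 also: BG1 cells stimulated with 17beta-estradiol alongside compound; nearly all actives have a fitted effect of over 25% in size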; also: potency is read from the fitted curve at half-maximal effect)
# How it was run: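 Readout is ONE-Glo luminescence, taken 30 min at room temperature after reagent addition, preceded by a CellTiter-Fluor viability read; BG1-Luc-4E2 cells had received compound and 17beta-estradiol for 21.5 h at 37 C.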
# Chain of Aromatase (Homo sapiens) (P11511 whole entry, looked up): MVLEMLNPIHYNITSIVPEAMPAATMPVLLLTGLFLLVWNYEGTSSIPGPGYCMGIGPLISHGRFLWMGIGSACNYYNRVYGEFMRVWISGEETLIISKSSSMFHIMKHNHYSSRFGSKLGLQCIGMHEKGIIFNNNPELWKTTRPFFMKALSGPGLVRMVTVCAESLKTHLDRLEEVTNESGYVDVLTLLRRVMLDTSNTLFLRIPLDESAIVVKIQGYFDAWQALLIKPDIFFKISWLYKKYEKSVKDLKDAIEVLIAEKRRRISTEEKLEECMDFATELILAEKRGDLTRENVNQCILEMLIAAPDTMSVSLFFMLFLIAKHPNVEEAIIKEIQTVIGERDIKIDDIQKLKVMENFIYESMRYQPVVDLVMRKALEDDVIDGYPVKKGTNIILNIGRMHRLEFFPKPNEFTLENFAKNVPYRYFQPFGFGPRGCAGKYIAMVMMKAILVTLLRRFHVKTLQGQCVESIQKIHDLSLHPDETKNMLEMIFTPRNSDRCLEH
# Chain of Estrogen receptor (Homo sapiens) (P03372 whole entry, looked up): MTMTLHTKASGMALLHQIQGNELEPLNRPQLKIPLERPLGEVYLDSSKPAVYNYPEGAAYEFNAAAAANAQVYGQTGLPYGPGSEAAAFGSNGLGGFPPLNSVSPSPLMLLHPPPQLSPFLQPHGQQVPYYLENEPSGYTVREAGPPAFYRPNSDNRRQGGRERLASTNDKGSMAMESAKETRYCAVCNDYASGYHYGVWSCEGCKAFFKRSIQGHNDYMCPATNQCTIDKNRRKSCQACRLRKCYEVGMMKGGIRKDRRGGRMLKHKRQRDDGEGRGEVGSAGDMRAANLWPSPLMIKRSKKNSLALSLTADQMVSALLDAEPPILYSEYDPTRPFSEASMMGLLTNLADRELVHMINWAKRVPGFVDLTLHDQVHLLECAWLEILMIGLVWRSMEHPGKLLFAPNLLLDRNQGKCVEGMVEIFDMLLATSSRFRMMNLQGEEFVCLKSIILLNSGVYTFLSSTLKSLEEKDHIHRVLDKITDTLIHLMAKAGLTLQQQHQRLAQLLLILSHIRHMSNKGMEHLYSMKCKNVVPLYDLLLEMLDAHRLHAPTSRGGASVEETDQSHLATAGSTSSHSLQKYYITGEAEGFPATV
# Chain of Androgen receptor (Homo sapiens) (P10275 whole entry, looked up): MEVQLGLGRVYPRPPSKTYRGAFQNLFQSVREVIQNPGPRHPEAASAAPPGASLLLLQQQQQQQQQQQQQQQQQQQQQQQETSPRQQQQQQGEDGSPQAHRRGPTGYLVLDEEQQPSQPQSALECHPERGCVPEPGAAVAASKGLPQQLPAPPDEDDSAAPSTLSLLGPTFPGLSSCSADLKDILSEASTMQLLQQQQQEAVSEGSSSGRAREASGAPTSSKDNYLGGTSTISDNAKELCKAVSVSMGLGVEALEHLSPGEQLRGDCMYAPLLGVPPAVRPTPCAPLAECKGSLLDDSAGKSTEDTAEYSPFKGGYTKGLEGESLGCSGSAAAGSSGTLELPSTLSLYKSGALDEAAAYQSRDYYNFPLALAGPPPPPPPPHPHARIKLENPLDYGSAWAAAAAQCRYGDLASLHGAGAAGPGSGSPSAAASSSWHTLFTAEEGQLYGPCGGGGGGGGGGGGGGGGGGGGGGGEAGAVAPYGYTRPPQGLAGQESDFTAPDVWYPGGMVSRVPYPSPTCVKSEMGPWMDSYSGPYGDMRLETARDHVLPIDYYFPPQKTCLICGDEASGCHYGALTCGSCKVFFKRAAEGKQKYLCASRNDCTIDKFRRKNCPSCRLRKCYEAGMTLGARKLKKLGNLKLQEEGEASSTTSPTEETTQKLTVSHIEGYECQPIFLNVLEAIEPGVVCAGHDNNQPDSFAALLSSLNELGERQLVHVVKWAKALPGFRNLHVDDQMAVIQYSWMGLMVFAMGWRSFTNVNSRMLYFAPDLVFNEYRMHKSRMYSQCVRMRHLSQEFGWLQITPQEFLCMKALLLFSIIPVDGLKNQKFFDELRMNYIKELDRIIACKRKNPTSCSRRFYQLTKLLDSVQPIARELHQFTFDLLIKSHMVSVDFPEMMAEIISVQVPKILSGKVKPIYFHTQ
SMILES,Potency [1],Potency [2],Potency [3],Potency [4],Potency [5],Potency [6],Potency [7],Potency [8],Potency [9],Potency [10],Potency [11],Potency [12],Potency [13],Potency [14],Potency (Aromatase (Homo sapiens)),Potency [15],Potency [16],Potency [17],Potency [18],Potency [19]
CC(CCc1ccc(O)cc1)NCC(O)c1ccc(O)cc1 (configuration not stated),inactive,inactive,inactive,inactive,inactive,inactive,inactive,inactive,inactive,inactive,inactive,inactive,inactive,inactive,inactive,–,–,–,–,–
CC(=O)[C@@]1(O)CC[C@H]2[C@@H]3C=C(Cl)C4=CC(=O)CC[C@]4(C)[C@H]3CC[C@@]21C,inactive,11900 nM (active),23700 nM (active),23700 nM (active),inactive,674 nM (active),–,596 nM (active),inactive,inactive,29800 nM (active),inactive,inactive,–,inactive,inactive,inactive,29800 nM (active),–,–
O=C1CC[C@@H](C(=O)N2CSC[C@H]2C(=O)O)N1 ([pGlu]-[Thz]-OH),inactive,inactive,inactive,inactive,inactive,inactive,inactive,–,inactive,inactive,inactive,inactive,inactive,inactive,inactive,inactive,inactive,inactive,inactive,inactive
CC[C@]1(O)CC2CN(CCc3c([nH]c4ccccc34)[C@@](C(=O)OC)(c3cc4c(cc3OC)N(C)[C@H]3[C@@](O)(C(N)=O)[C@H](O)[C@]5(CC)C=CCN6CC[C@]43[C@@H]65)C2)C1 (some centres not stated),inactive,47.3 nM (active),53.1 nM (active),59.6 nM (active),inactive,213 nM (active),–,inactive,inactive,inactive,168 nM (active),–,–,–,inactive,335 nM (active),–,inactive,–,150 nM (active)
CCCC(=O)N1CCCN(c2nc(N)c3cc(OC)c(OC)cc3n2)CC1,inactive,inactive,inactive,inactive,inactive,inactive,inactive,inactive,–,inactive,inactive,inactive,inactive,inactive,inactive,inactive,inactive,–,inactive,inactive
CN[C@H]1CCc2cc(OC)c(OC)c(OC)c2-c2ccc(OC)c(=O)cc21,inactive,47.3 nM (active),53.1 nM (active),53.1 nM (active),inactive,60.1 nM (active),–,inactive,inactive,inactive,84.1 nM (active),inactive,–,inactive,inactive,119 nM (active),–,inactive,inactive,84.1 nM (active)
CC1(C)S[C@@H]2[C@H](NC(=O)[C@H](NC(=O)N3CCN(S(C)(=O)=O)C3=O)c3ccccc3)C(=O)N2[C@H]1C(=O)O,inactive,inactive,inactive,inactive,inactive,inactive,–,29800 nM (active),inactive,inactive,inactive,inactive,inactive,inactive,inactive,–,inactive,11900 nM (active),inactive,inactive
Nc1ccn(C[C@@H](CO)OCP(=O)(O)O)c(=O)n1,inactive,inactive,inactive,inactive,inactive,inactive,inactive,inactive,inactive,inactive,inactive,inactive,inactive,–,inactive,inactive,–,–,inactive,inactive
CC(CN1c2ccccc2Sc2ccc(S(=O)(=O)N(C)C)cc21)N(C)C (configuration not stated),inactive,11900 nM (active),26600 nM (active),18800 nM (active),inactive,inactive,inactive,inactive,–,inactive,13300 nM (active),–,inactive,inactive,–,11900 nM (active),inactive,inactive,inactive,inactive
Cc1ncc(C[n+]2csc(CCOP(=O)(O)OP(=O)(O)O)c2C)c(N)n1,inactive,inactive,inactive,inactive,inactive,inactive,inactive,inactive,inactive,inactive,inactive,inactive,inactive,inactive,inactive,inactive,–,–,–,–
N[C@@H](C(=O)N[C@@H]1C(=O)N2C(C(=O)O)=C(CSc3cn[nH]n3)CS[C@H]12)c1ccc(O)cc1,inactive,inactive,inactive,inactive,inactive,inactive,inactive,inactive,inactive,inactive,–,–,inactive,inactive,inactive,–,–,–,–,–
CN1c2c(nc(N)[nH]c2=O)NCC1CNc1ccc(C(=O)NC(CCC(=O)O)C(=O)O)cc1 (configuration not stated),inactive,inactive,inactive,inactive,inactive,inactive,–,inactive,inactive,inactive,inactive,inactive,inactive,inactive,inactive,inactive,inactive,inactive,inactive,inactive
C[N+]1(C)CCN(CC(O)(c2ccccc2)C2CCCCC2)CC1 (configuration not stated),inactive,inactive,inactive,inactive,inactive,inactive,inactive,inactive,inactive,inactive,–,–,inactive,inactive,inactive,–,–,–,–,–

# — PubChem BioAssay (Tox21)
